Assay [1] in a line: circadian clock period modulators, cell-based, LOPAC library, luminescence reporter (AID 2774; call rule not given here;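 note: values are relative to mean of DMSO wells on each plate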). The following applies: circadian reporter cells, at 7 µM, actives lie on both sides.
Assay [2] deals with Hepatitis C virus NS3 helicase. Nature of the assay: HCV NS3 helicase inhibitors, primary screen, biochemical, fluorescence polarization, LOPAC1280 library (AID 687035; in the data active = inhibition above about 37%). The following applies: Purified HCV NS3 helicase, Cy5-dT15 ssDNA binding fluorescence polarization; hits give high values; concentration not given here. On the technique in general: Fluorescence polarisation rises when a labelled molecule tumbles more slowly, as on binding a larger partner.

Assay [3] can be described thus: Cy5 fluorescence quenching or enhancement artefacts, artefact control for HCV NS3 helicase inhibitor project, biochemical, LOPAC1280 (AID 687037; call rule not given here). The following applies: Cy5-DNA-NS3h complex fluorescence interference counterscreen.
Assay [4] addresses ATP-dependent translocase ABCB1 (Homo sapiens) (UniProt P08183). The experiment in a line: MDR1 (ABCB1) efflux transporter inhibition, cell-based (AID 377). The settings on record: MDR1-expressing cells, fluorescent substrate accumulation slope; hits give high values; concentration not given here.

A number with no mark means an inactive call. Inconclusive results are not listed. Calls of active or inactive are those of the source. Cut-off read from the data, not from the text of the source, unless noted: active = fluorescence slope change above about 50%; inconclusive = mostly about 31% to 49%; inactive = weaker than that.

ATP-dependent translocase ABCB1 (Homo sapiens), sequence (P08183 whole entry, looked up): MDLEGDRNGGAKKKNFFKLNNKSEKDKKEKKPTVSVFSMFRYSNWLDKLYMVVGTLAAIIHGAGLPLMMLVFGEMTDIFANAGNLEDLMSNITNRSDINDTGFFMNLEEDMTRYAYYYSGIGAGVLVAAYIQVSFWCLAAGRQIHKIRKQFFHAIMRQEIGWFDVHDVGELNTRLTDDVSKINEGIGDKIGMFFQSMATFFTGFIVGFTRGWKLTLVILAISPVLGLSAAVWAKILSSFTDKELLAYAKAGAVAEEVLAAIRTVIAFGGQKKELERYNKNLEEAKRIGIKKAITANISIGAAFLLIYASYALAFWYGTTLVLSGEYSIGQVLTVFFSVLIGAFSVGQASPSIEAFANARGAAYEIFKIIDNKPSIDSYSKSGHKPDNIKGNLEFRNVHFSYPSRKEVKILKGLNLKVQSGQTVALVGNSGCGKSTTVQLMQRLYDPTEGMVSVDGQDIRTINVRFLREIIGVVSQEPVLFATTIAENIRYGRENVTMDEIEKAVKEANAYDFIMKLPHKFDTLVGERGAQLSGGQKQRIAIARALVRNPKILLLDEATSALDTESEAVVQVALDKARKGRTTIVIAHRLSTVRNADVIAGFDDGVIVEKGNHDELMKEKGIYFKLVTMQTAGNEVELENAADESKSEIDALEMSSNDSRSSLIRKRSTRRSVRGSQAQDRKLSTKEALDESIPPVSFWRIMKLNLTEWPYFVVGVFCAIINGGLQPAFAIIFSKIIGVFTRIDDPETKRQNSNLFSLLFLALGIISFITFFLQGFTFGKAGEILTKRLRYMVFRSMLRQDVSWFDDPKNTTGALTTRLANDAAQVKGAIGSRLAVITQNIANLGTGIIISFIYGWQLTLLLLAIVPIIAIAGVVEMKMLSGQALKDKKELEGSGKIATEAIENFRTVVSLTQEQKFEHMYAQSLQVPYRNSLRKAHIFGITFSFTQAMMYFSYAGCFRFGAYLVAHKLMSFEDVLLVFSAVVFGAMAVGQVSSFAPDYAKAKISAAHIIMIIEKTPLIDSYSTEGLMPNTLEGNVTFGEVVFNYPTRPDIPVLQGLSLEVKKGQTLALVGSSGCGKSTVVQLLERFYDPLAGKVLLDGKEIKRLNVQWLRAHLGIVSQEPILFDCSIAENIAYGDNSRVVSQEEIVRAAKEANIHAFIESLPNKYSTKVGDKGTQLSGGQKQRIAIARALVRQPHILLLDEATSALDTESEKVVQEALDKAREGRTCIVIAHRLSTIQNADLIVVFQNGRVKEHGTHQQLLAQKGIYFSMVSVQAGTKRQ

On to `CC(C)NC[C@@H](O)c1ccc(O)c(O)c1`, for which the period change in assay [1] was -0.08 h. The inhibition in assay [2] is -5%. Besides, the fluorescence ratio (interference) in assay [3] was 0.9. For the molecule `CN1[C@@H](C[C@H](O)c2ccccc2)CCC[C@H]1CC(=O)c1ccccc1`, in assay [4], the fluorescence slope change is 26.3%.

Take `Nc1nc(=S)c2ncn([C@@H]3O[C@H](CO)[C@@H](O)[C@H]3O)c2[nH]1`: the fluorescence slope change in assay [4] was 59.6% (active). For `CCCCC[C@H](O)/C=C/[C@@H]1[C@@H](C/C=C\CCCC(=O)O)[C@@H](O)C[C@H]1O` (tested in a mixture with another compound), the fluorescence slope change in assay [4] is 101% (active). With `CNc1ncnc2c1ncn2[C@@H]1O[C@H](CO)[C@@H](O)[C@H]1O`, the fluorescence slope change in assay [4] is 64.6% (active).

On to `c1ccc(CNc2ncnc3nc[nH]c23)cc1`, for which the fluorescence slope change in assay [4] is 11.7%. For the molecule `O=C1OC(CN2CCOCC2)CN1N=Cc1ccc([N+](=O)[O-])o1` (stereo unspecified), in assay [4], the fluorescence slope change is 11.7%. The same measure, in the same setting: in the case of `CNCCC=C1c2ccccc2C=Cc2ccccc21` it was 58% (active); in that of `O=C1OC(C(O)CO)C(O)=C1O` (stereo unspecified), 10.1%.

Broadly, the inhibition is the relative decrease from the control value, in per cent.

These data come from PubChem BioAssay.
